# Screens (PubChem)
# Most compounds without a hit are left out; they make up all but 3.4% or so of the library.
# GPR151 ag: activators of human GPR151, primary screen, cell-based, PathHunter beta-arrestin, luminescence | G-protein coupled receptor 151 (Homo sapiens), Q8TDV0 | activation, % at 11.2 µM | AID 1508602, 2020 | PathHunter beta-arrestin GPR151 cells | 650,000 compounds, 1% hits; in the data active = activation above about 4.9%;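 also: 0% = median of compound wells and 100% = cells with positive control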
# MITF inh: MITF inhibitors, primary screen, biochemical, AlphaScreen, human; Microphthalmia-associated transcription factor (Homo sapiens), O75030; AlphaScreen MITF homodimerization, bead proximity signal; inhibition, % at 2.6 µM; 650,000 compounds, 0.91% hits; in the data active = inhibition above about 50%;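 also: 0% = vehicle wells with protein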
# Target sequence (O75030 whole entry, looked up): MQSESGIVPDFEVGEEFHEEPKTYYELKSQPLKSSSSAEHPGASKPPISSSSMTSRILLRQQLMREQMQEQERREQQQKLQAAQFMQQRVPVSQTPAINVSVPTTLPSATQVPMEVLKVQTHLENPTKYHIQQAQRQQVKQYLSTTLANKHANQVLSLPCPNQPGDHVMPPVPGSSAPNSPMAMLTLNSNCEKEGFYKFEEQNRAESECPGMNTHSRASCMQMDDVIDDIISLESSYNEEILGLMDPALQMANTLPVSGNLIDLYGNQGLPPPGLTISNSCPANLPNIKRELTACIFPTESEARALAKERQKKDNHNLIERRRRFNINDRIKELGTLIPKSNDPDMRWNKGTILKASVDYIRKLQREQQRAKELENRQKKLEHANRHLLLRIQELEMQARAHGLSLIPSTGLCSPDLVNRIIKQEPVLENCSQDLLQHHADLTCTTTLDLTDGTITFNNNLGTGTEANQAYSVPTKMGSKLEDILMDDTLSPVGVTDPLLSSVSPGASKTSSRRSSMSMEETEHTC
# FBW7 act: FBW7 E3 ligase activators, primary screen, biochemical, AlphaScreen, human; F-box/WD repeat-containing protein 7 (Homo sapiens), Q969H0; AlphaScreen FBW7–phospho-cyclin E peptide binding, activator screen; normalized activity (activation), % at 26.1 µM; 650,000 compounds, 0.13% hits; in the data active = normalized activity above about 1.9%;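 also: purified mutant Fbw7 with reduced substrate affinity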
# TEAD-YAP inh: TEAD-YAP interaction inhibition, primary screen, TEAD-YAP interaction inhibitor project, luminescence, HEK-TIYL cells; TEAD-Gal4/YAP UAS-luciferase luminescence; inhibition, % at 9.12 µM; 640,000 compounds, 1.4% hits; in the data active = inhibition above about 32%;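 also: 0% = median of test compound wells and 100% = reference inhibitor wells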
# Numbers without * were called inactive.
SMILES,GPR151 ag,MITF inh,FBW7 act,TEAD-YAP inh
O=C(O)CCCNC(=O)Cc1c[nH]c2ccccc12,0.7,-6.7,0.2,-5.3
O=C(CN1C(=O)c2ccc(Br)cc2C1=O)OC1CCCCC1,0.4,-3.8,0.0,-6.2
CC(=O)C(C)Oc1cc(O)c2c(=O)cc(-c3ccccc3)oc2c1 (stereo unspecified),-0.1,0.0,-0.2,-21.9
COc1ccc(/C=N/NC(=O)c2cc(O)c(O)c(O)c2)cc1Cn1cc([N+](=O)[O-])cn1,1.6,72.6*,-0.2,-4.5
CN(C)c1ccc(C(=C2C=CC(=[N+](C)C)C=C2)c2ccc(N(C)C)cc2)cc1,1.8,92.2*,-0.9,88.7*
Cc1noc(/C=C/N(C)C)c1S(=O)(=O)N1CCN(c2ccc([N+](=O)[O-])cc2)CC1,1.4,-2.5,-0.2,-0.9
COc1ccc(S(=O)(=O)Nc2cccc3c(C)c(C)[nH]c23)cc1,1.9,9.7,-0.2,44.4*
COc1ccc(-n2nnnc2C2(Nc3cccc(Cl)c3)CCCCC2)cc1,0.5,-4.6,0.1,48.4*
CN(Cc1ccccc1)c1ccnc2c(-c3cccc(O)c3)cnn12,0.7,-9.5,0.1,90.4*
COCCCNC(=O)c1cc2c(=O)n3cccc(C)c3nc2n1C,2.1,9.5,0.0,55.9*
COc1ccc(OS(=O)(=O)c2cc(OC)ccc2OC)cc1,-0.9,-1.6,-0.1,49.8*
COc1ccc(S(=O)(=O)N2CCOc3ccccc32)cc1,0.5,18.9,0.0,48.5*
COc1c(Cl)cc(Cl)cc1C(=O)NCc1ccccc1,1.1,-16.6,0.0,-4.2
COc1ccc2c(c1)sc1nc(-c3cc4ccccc4oc3=O)cn12,0.3,-2.8,-0.2,83.8*
CCCCOc1ccc(C(=O)Nc2cc(C)ccn2)cc1,-7.0,8.4,0.1,51.7*
COc1ccccc1N1C(=O)/C(=C\c2cccn2C)C(=O)NC1=S,0.2,55.7*,0.4,14.1
CN(C)c1ccc(/C=C/c2sc3ccc4ccccc4c3[n+]2C)cc1,-1.0,18.5,0.2,53.1*
O=C(COc1ccc(F)cc1)Nc1sc2c(c1C(=O)NCC1CCCO1)CCCC2 (stereo unspecified),1.2,-8.2,0.1,3.1
O=c1oc2cc(O)ccc2cc1-c1nc(-c2cccs2)cs1,-10.3,-17.9,0.2,77.3*
Cc1ccc(NC(=O)c2ccccc2Cl)cc1C,-3.7,3.0,0.0,-8.7
CCN(CC)C(=O)Cn1c(-c2cccc(C)c2)nc2ccccc2c1=O,-0.1,-5.3,-0.1,-22.8
Cc1ccc(/C=N/Nc2cccc([N+](=O)[O-])c2)s1,0.1,6.9,-0.3,-47.4
Cc1csc(Sc2ccc([N+](=O)[O-])cc2C(=O)OCC(=O)Nc2cc(C)on2)n1,0.2,13.0,0.0,-1.6
CCCNS(=O)(=O)c1ccc(CN2C(=O)c3cccnc3C2=O)cc1,-0.3,3.6,-0.2,-5.2
Cc1occc1C(=O)NCc1ccco1,-0.8,41.4,0.1,-3.4
SMILES,GPR151 ag,MITF inh,FBW7 act,TEAD-YAP inh
COc1ccc(N2C(=O)NC(=O)/C(=C/c3cc(Cl)c(O)c(OC)c3)C2=O)cc1,0.6,4.0,-0.1,-2.5
COc1ccc(C(=O)/C=C/Nc2ccc(F)cc2F)cc1,-0.7,17.4,0.6,-32.8
COc1ccc(C(=O)Nc2ccccc2C(=O)NCCCC(=O)O)cc1,0.5,13.4,2.0*,-8.6
Cc1[nH]n(-c2ccccc2)c(=O)c1/C=N/Nc1nncc(-c2ccccc2)n1,0.9,-22.0,-0.1,41.9*
O=Cc1ccc(OCc2cccc(C(=O)O)c2)c(Cl)c1,-7.7,2.9,0.1,87.8*
COc1ccc(/C=C(/C#N)c2nc3ccccc3[nH]2)cc1,-1.8,2.1,-0.1,-51.3
COc1cccc2cc(-c3csc(NC(C)=O)n3)c(=O)oc12,1.5,-0.7,0.0,-9.1
COC(=O)c1cc(OC)c(OC)cc1NC(=S)Nc1ccccc1,-1.7,1.9,-0.2,1.2
O=C(c1cc(-c2ccncc2)nc2ccccc12)N1CCN(c2ccccn2)CC1,0.7,-16.4,-0.3,57.7*
CCCNC(=O)C(=O)NCC1CCCN1S(=O)(=O)c1ccc(C)cc1 (stereo unspecified),2.5,3.1,0.0,9.6
OCCN1CCN(c2nccn3c(-c4ccc(F)cc4)cnc23)CC1,0.8,21.4,0.2,3.2
CCC(CO)Nc1ccc2ncc(-c3cccc(CO)c3)n2n1 (stereo unspecified),-0.3,-13.9,-0.1,48.0*
Clc1ccc2nc(NCCN3CCOCC3)nc(-c3ccccc3)c2c1,-0.2,-4.0,0.0,38.0*
CC(=O)c1c(C)[nH]c(C(=O)OCc2csc(-c3ccccc3)n2)c1C,0.3,4.1,-0.1,32.2*
CC(=O)Oc1ccc(C(=O)O/N=C(\N)c2ccncc2)cc1,-8.3,15.7,0.7,31.9*
CCOC(=O)c1[nH]c(C)c(C(=O)Nc2ccccc2OCC)c1C,-0.1,-8.8,-0.2,57.6*
O=C1CCCN1C(=S)C(=S)N1CCCC1=O,0.7,20.8,-1.8,99.0*
COCCn1c(C)cc(C(=O)CSc2nnc(C)s2)c1C,-6.3,-1.5,-0.2,70.1*
CCC(C)NC(=O)CSc1nc2n[nH]c(C)c2c(=N)n1-c1ccc(Cl)c(C)c1 (stereo unspecified),2.3,-0.8,0.1,5.4
Cc1cc(NC(=O)CN2C(=O)NC(C)(c3cccc(Br)c3)C2=O)no1 (stereo unspecified),0.8,1.3,0.0,0.6
Cc1cnc(Nc2ccc(C(F)(F)F)cc2)nc1NCc1cccc(C(F)(F)F)c1,-2.0,-21.6,0.0,11.1
COCC(=O)Nc1ccc(Cl)cc1Cl,0.4,7.2,0.6,-3.9
COC(=O)C1=CN(Cc2ccc(F)cc2)C=C(C(=O)OC)C1c1ccc(C(C)C)cc1,-0.1,-11.5,0.3,-2.0
CCN(CC)c1ccc2cc(-c3nc4ccccc4n3C)c(=O)oc2c1,0.5,-1.6,0.7,32.6*
CC(=O)N1CCCC(c2nnc(-c3ccccc3F)s2)C1 (stereo unspecified),-6.0,-0.9,-0.1,81.8*
SMILES,GPR151 ag,MITF inh,FBW7 act,TEAD-YAP inh
Cc1csnc1NC(=O)c1c(N)nc2c(c1C(F)(F)F)OC1=C(CCCC1)O2,0.0,-4.9,0.0,79.2*
Cc1cncc2cccc(NC3CCCN(C(=O)c4cccc(Br)c4)C3)c12 (stereo unspecified),-1.4,5.9,0.1,8.4
O=C(Nc1ccc2c3c(cccc13)CC2)c1cc(Br)ccc1Cl,2.5,-4.3,-0.7,55.0*
CC(C)n1cnc2c(NCc3nc4ccccc4[nH]3)nc(-c3ccc(C(=O)NC4CC4)cc3)nc21,-1.5,18.5,0.2,77.7*
O=c1oc2ccc3ccccc3c2cc1-c1csc(Nc2cc(C(F)(F)F)ccc2Cl)n1,0.9,13.3,0.9,-5.6
COC(=O)c1ccc(/C=N/NC(=O)c2[nH]nc3c2CCc2ccccc2-3)cc1,-1.7,18.3,0.2,-1.2
Cc1cnc2c(c1NCCCN(C)C)c(=O)n(C)c(=O)n2C,2.9,0.7,-0.1,36.5*
